From a collection of fitness landscapes (doi:10.1126/science.1257360)
Over roughly 140,000 sequences, “enrichment ratio after two sorts for PhoP signalling” has its median near 0; the highest 2% begin near 11. This excerpt belongs to a sample that is enriched for the highest values.

B1: PhoQ; a variant is named by its letters at X, in order, P23837 (parent)
chain: MKKLLRLFFPLSLRVRFLLATAAVVLVLSLAYGMVALIGYSVSFDKTTFRLLRGESNLFYTLAKWENNKLHVELPENIDKQSPTMTLIYDENGQLLWAQRDVPWLMKMIQPDWLKSNGFHEIEADVNDTSLLLSGDHSIQQQLQEVREDDDDAEMTHSVAVNVYPATSRMPKLTIVVVDTIPVELKSSYMVWSWFIYVLSANLLLVIPLLWVAAWWSLRPIEALAKEVRELEEHNRELLNPATTRELTSLVRNLNRLLKSERERYDKYRTTLTDLTHSLKTPLXXLQXXLRSLRSEKMSVSDAEPVMLEQISRISQQIGYYLHRASMRGGTLLSRELHPVAPLLDNLTSALNKVYQRKGVNISLDISPEISFVGEQNDFVEVMGNVLDNACKYCLEFVEISARQTDEHLYIVVEDDGPGIPLSKREVIFDRGQRVDTLRPGQGVGLAVAREITEQYEGKIVAGESMLGGARMEVIFGRQHSAPKDE

Variants of: B1
Assay: enrichment ratio after two sorts for PhoP signalling (ratio (wild type AVST 3.29)); higher = more functional
Settings: with PhoP (E. coli)

Variant | enrichment ratio
AAPE | ≤ 0.25
ATME | 7.5
TDME | 11.5
AAMY | ≤ 0.25
LTME | ≤ 0.25
TDVE | ≤ 0.25
AIME | 1.65
YSHD | ≤ 0.25
PTCC | ≤ 0.25
MPHN | ≤ 0.25
RHYV | ≤ 0.25
TAVD | ≤ 0.25
SIIF | 0.435
MTRM | ≤ 0.25
GTVM | 36.9
FEVM | 11.6
FEVA | ≤ 0.25
MTIM | 25.3
MKTM | ≤ 0.25
YTVM | ≤ 0.25
MTTD | ≤ 0.25
FCVM | ≤ 0.25
MTIV | ≤ 0.25
LTVM | ≤ 0.25
MTTM | 18.5
FLDD | ≤ 0.25

Variant | enrichment ratio
FDRW | ≤ 0.25
VFHM | ≤ 0.25
MSQP | ≤ 0.25
KNYG | ≤ 0.25
SEVM | 18.7
IQVM | ≤ 0.25
GYAL | ≤ 0.25
SLVM | 2.29
HEVA | ≤ 0.25
HEGM | ≤ 0.25
GLAL | 12.9
PLAL | ≤ 0.25
SCVM | 8.76
SQVM | 19.6
HEVM | 24.4
SAVM | 4.22
LWIF | ≤ 0.25
NFST | ≤ 0.25
PYQI | ≤ 0.25
GTRE | ≤ 0.25
SHDG | 1.66
MTVA | ≤ 0.25
MTVM | 12.8
STVM | 16.3
LNVM | ≤ 0.25
MTPM | ≤ 0.25

Variant | enrichment ratio
MAVM | ≤ 0.25
GNVM | 22.8
NEVM | 7.03
MEVM | 12.9
KYVM | ≤ 0.25
ITVM | ≤ 0.25
GIVM | 3.78
WVID | ≤ 0.25
KGWL | ≤ 0.25
GFAY | ≤ 0.25
QNPQ | ≤ 0.25
VYSV | ≤ 0.25
IADP | ≤ 0.25
TERG | ≤ 0.25
EIGI | ≤ 0.25
GLCK | ≤ 0.25
GLTA | ≤ 0.25
GLSM | 12.3
GDSM | 2.79
GLVM | 16.2
GLSF | 4.58
GLTC | ≤ 0.25
GLWM | ≤ 0.25
GLTI | 11.7
RFTN | ≤ 0.25
RWLE | ≤ 0.25

Variant | enrichment ratio
LIDA | ≤ 0.25
LWYT | ≤ 0.25
VRCA | ≤ 0.25
SCQC | ≤ 0.25
TMSQ | 13.5
KMMN | ≤ 0.25
TMMW | ≤ 0.25
DMSA | ≤ 0.25
TMGK | ≤ 0.25
TMSA | 15.1
DMMN | ≤ 0.25
TMMS | 14.5
TMMN | 11.5
TMMD | ≤ 0.25
TMSR | ≤ 0.25
MMSA | ≤ 0.25
FINQ | ≤ 0.25
DCDV | ≤ 0.25
ECGF | ≤ 0.25
EREC | ≤ 0.25
TNHL | ≤ 0.25
WDRM | ≤ 0.25
KETS | ≤ 0.25
RLAR | ≤ 0.25
DGIV | ≤ 0.25
KMLV | ≤ 0.25

Variant | enrichment ratio
FDFL | ≤ 0.25
TMSI | 14.2
TMVG | ≤ 0.25
TMWT | ≤ 0.25
MMMT | ≤ 0.25
TMWG | ≤ 0.25
TMMV | 4.75
TMTG | 3.06
TMMT | 22.9
TMGG | 15.7
TMMG | 23.4
TMSK | ≤ 0.25
DMSI | ≤ 0.25
IFIA | ≤ 0.25
IGQM | ≤ 0.25
PWGS | ≤ 0.25
AYGE | ≤ 0.25
THGQ | ≤ 0.25
LATF | ≤ 0.25
VFAS | ≤ 0.25
ESNS | ≤ 0.25
PACG | ≤ 0.25
ITYK | ≤ 0.25
HKVF | ≤ 0.25
KKSE | ≤ 0.25
ILEH | ≤ 0.25

Variant | enrichment ratio
TMWH | ≤ 0.25
TMHQ | 15.4
TMHP | ≤ 0.25
TMQF | 16.1
DMQF | ≤ 0.25
TMWQ | ≤ 0.25
MPHD | ≤ 0.25
PCPI | ≤ 0.25
GGFW | ≤ 0.25
ESEG | ≤ 0.25
PDQD | ≤ 0.25
VWER | ≤ 0.25
MRPD | ≤ 0.25
SKCK | ≤ 0.25
SKCI | 16.6
SKTI | 14.2
SKAV | 4.49
SKMI | 4.44
SKKL | ≤ 0.25
SKTA | 0.276
SKCL | 11.8
SKPL | ≤ 0.25
SKTS | 3.33
SKCS | 6.51
SKMV | 14.3
